# Laboratory results taken from PubChem BioAssay.
# Molecular target: Streptavidin (Streptomyces avidinii) (UniProt P22629)
# Experiment: streptavidin binders on small-molecule microarray, primary screen, artefact control for SMM compound annotation, biophysical, 635/667 nm fluorescence (AID 1147);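 also: signal reflects streptavidin binding to arrayed compounds as a control protein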
# Settings: streptavidin binding, higher = more signal
# Chain of Streptavidin (Streptomyces avidinii) (P22629 whole entry, looked up): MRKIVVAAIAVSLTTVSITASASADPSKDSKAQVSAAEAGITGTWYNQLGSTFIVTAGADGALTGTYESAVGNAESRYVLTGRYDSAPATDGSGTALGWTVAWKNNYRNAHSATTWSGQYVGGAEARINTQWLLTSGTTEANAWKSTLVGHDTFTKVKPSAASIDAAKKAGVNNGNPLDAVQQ
row,SMILES,composite z-score
1,C=CCC(OC(C)=O)[C@@H]1[C@@H](N(Cc2cc3ccccc3o2)C(=O)c2ccc(-c3ccccc3)cc2)c2cc(OCCCO)ccc2N1C(=O)Cc1ccc(OC)cc1 (stereo not given in full),-0.0182
2,COCC(=C=CC[C@@H](O)c1ccc(OCCO)cc1)CCO,-0.471
3,CC(C)(C)OC(=O)CC[C@]12N=C(c3ccc(OCCCO)cc3)O[C@H]1c1ccccc1N(Cc1ccccc1)C2=O,-0.12
4,O=C1OCCC/C=C\[C@H]2OC34C=CCN(c5ccc6ccccc6c5)C(=O)[C@H]3N(CCCO)C(=O)[C@@H]4C12 (stereo not given in full),-1.3
5,C=C/C=C/[C@@H]1C(=C)CN([C@@H](Cc2ccccc2)C(=O)OC)[C@H]1[C@@H](O)Cc1ccccc1,0.185
6,O=C1NC(=O)C2C1C=CC(C(O)c1ccccn1)N2Nc1ccc(Cl)cc1Cl (stereo not given),1.16
7,CC(C)C[C@@H]1NC(=O)CNC(=O)[C@@]23C(=O)N[C@@H](Cc4ccccc4)C2[C@H](C)[C@@]2(C)O[C@H]2C3/C=C/C/C=C\CNC1=O (stereo not given in full),-0.0691
8,CCOC(=O)C1=C[C@@H](c2ccccc2)N(S(=O)(=O)c2ccc(C)cc2)[C@H]1c1ccccc1,1.1
9,[N-]=[N+]=NCc1ccccc1C[C@]1(C(=O)N2CCOCC2)COC(c2ccc(OCCCO)cc2)=N1,1.6
10,COCCOC(=O)N1C(=O)[C@@]2(c3cc(C#Cc4ccc(OC)cc4)ccc31)[C@H](C(=O)NC[C@H](O)c1ccccc1)[C@H]1C(=O)O[C@H](c3ccccc3)[C@H](c3ccccc3)N1[C@@H]2c1ccc(OCCO)cc1,0.277
11,COCCOC(=O)N1C(=O)[C@@]2(c3cc(C#CCC(C(=O)OC)C(=O)OC)ccc31)[C@H](c1ccc(OCCO)cc1)N1[C@H](c3ccccc3)[C@H](c3ccccc3)OC(=O)[C@H]1[C@@H]2C(=O)Nc1nc2ccccc2s1,0.067
12,COCCOC(=O)N1C(=O)[C@@]2(c3cc(C#CCNC(N)=O)ccc31)[C@H](c1ccc(O)cc1)N1[C@H](c3ccccc3)[C@H](c3ccccc3)OC(=O)[C@H]1[C@@H]2C(=O)N1CCN(c2ncccn2)CC1,0.374
13,COc1cc(C(O)C2C=CC3C(=O)N(Cc4ccccc4)C(=O)C3N2n2cnnc2)cc(OC)c1OC (stereo not given),0.267
14,CCCCC=C[C@@H](NC(=O)c1ccccc1)c1ccccc1,1.89
15,COc1ccc([Si](C)(C)[C@@H]2[C@@H](CC(=O)N3Cc4ccccc4C[C@H]3CO)O[C@]3(C(=O)N(c4ccccc4)c4ccccc43)[C@H]2C)cc1,0.627
16,CCOC(=O)C1=CCC(c2ccccc2)N(S(=O)(=O)c2ccc([N+](=O)[O-])cc2)C1 (stereo not given),0.108
17,[N-]=[N+]=NCc1ccccc1[C@@H]1OC(c2ccc(OCCCO)cc2)=N[C@]1(Cc1ccccc1N=[N+]=[N-])C(=O)N1CCCCC1,1.58
18,C=CCN1C(=O)[C@]2(O[C@H](CCO)[C@@H]([Si](C)(C)c3ccc(OC)cc3)[C@@H]2C)c2cc(N3C(=O)COc4ccccc43)ccc21,0.435

row,SMILES,composite z-score
1,COCCCNC(=O)[C@@]1(c2ccc([N+](=O)[O-])cc2)CC(=O)N(CC23CC4CC(CC(C4)C2)C3)[C@@H]1c1ccc(CO)cc1I,-0.414
2,CC(C)OC(=O)CC(=O)CC(O)c1ccc([N+](=O)[O-])cc1 (stereo not given),-0.402
3,CCOC(=O)C1=CCC(c2ccco2)N(S(=O)(=O)c2ccc(C)cc2)C1 (stereo not given),1.64
4,[N-]=[N+]=Nc1ccccc1[C@@H]1OC(c2ccc(OCCCO)cc2)=N[C@]1(Cc1ccccc1)C(=O)NCc1ccccc1,1.45
5,[N-]=[N+]=NCc1ccccc1C[C@@]1(C(=O)N2CCCCC2)N=C(c2ccc(OCCCO)cc2)O[C@@H]1c1ccccc1CN=[N+]=[N-],0.721
6,O=C1C2C=CC(C(O)c3ccc(I)cc3)N(Nc3ccccc3)C2C(=O)N1c1ccccc1 (stereo not given),1.88
7,CC(C)C(=C=CC[C@@H](O)c1cccc(OCCO)c1)C[C@@H](O)c1ccccn1,-0.637
8,COC(=O)[C@@]1(Cc2ccccc2CN=[N+]=[N-])N=C(c2ccc(OCCCO)cc2)O[C@H]1c1ccccc1,-0.533
9,CCOC(=O)C[C@H]1[C@H](OC(=O)c2cc3ccccc3oc2=O)[C@@H](NC(=O)c2ccc3ccccc3c2)c2cc(OCCCO)ccc2N1C(=O)Cc1ccc(OC)cc1,1
10,COC(=O)[C@@]1(Cc2ccc(OC)cc2)[C@H]2c3cc(C(=O)N4CCCC4)n(Cc4cc(C)n(C)n4)c3C[C@H]2CN1C(=O)c1ccccc1,1.92
11,C=C(CCCC)C(=O)CC[C@H](OC(C)=O)c1ccc(OCCO)cc1,0.519
12,COc1ccc(C(=O)Nc2cccc(CN3C(=O)[C@]4(O[C@H](CCn5cc([C@H](O)c6ccccc6)nn5)[C@@H]([Si](C)(C)c5ccc(OC)cc5)[C@@H]4C)c4ccccc43)c2)cc1,0.192
13,COCCOC(=O)N1C(=O)[C@@]2(c3cc(C#CC4=CCCCC4)ccc31)[C@H](C(=O)N1CCCCCCC1)[C@H]1C(=O)O[C@H](c3ccccc3)[C@H](c3ccccc3)N1[C@@H]2c1ccc(OCCO)cc1,1.29
14,C=C(CCCC)/C(=C/C[C@H](OC(C)=O)c1ccc(OCCO)cc1)c1cc(C(=O)OC)ccc1OC,0.156
15,COc1ccc([Si](C)(C)[C@H]2[C@H](CC(=O)N3CCC[C@H]3CO)O[C@@]3(C(=O)N(Cc4ccc(N5CCC5=O)cc4)c4ccccc43)[C@@H]2C)cc1,0.39
16,[N-]=[N+]=NCc1ccccc1[C@@H]1OC(c2ccc(OCCCO)cc2)=N[C@]1(Cc1ccccc1N=[N+]=[N-])C(=O)NCCN1CCOCC1,0.974
17,O=C1C[C@@](C(=O)NCC(F)(F)F)(c2ccc([N+](=O)[O-])cc2)[C@@H](c2ccc(CO)cc2)N1CC12CC3CC(CC(C3)C1)C2,0.261
